Results as given in PubChem BioAssay (EPA / NIEHS).
Results filed as inconclusive are left out. The source made the active and inactive calls. The calls were made as follows: active = hit-call score of the fitted dose curve at least 0.9, where 1 is the maximum; inconclusive = response in the unintended direction; inactive = score below 0.9.

What was measured:
[1] = target: Estrogen receptor beta (Homo sapiens) (UniProt Q92731); assay: OT_ER_ERbERb_0480: Odyssey Thera (OT) 8-hour HEK293T Protein-Complementation Assay for Estrogen Receptor-beta/-beta Homodimer (AID 2283357);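 also: active means signal gain over DMSO baseline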
How it was run: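 ER-beta LBD homodimer PCA stably expressed in HEK293T; 8 h compound exposure, then formaldehyde fixation and Draq5 staining. Gain in nuclear/cytoplasmic fluorescence intensity versus DMSO vehicle, read on laser scanning cytometer.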

[2] = target: Androgen Receptor/SRC-1 Co-activator, AR (gene 367) (UniProt P10275); assay: OT_AR_ARSRC1_0960: Odyssey Thera (OT) 16-hour HEK293T Protein-Complementation Assay for Androgen Receptor/SRC-1 Co-activator (AID 2283353);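 also: actives raise the signal above DMSO so potency reflects increased AR and SRC-1 complex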
How it was run: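 Stable HEK293T line carries AR and SRC-1 each linked to a Venus fragment; chemicals are applied for 16 h, cells imaged at two wavelengths, and the 488 nm nucleus/cytoplasm ratio is taken as the signal, rising relative to DMSO.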

[3] = target: Androgen Receptor/SRC-1 Co-activator, AR (gene 367) (UniProt P10275); assay: OT_AR_ARSRC1_0480: Odyssey Thera (OT) 8-hour HEK293T Protein-Complementation Assay for Androgen Receptor/SRC-1 Co-activator (AID 2283354);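 also: hits raise the complementation signal above DMSO so AC50 marks enhancers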
How it was run: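 Reconstituted split-Venus YFP signal from AR–SRC-1 interaction, read by imaging 8 h post-dose in stable HEK293T lines. The 488 nm nucleus-to-cytoplasm ratio (≥400 cells/image) was fitted upward against DMSO.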

[4] = target: guinea pig Sigma Receptor, Non-selective Binding, SIGMAR1 (gene 100135589) (UniProt Q60492); assay: NVS_OR_gSIGMA_NonSelective: NovaScreen (NVS) Nuclear Receptor Binding Assay for guinea pig Sigma Receptor, Non-selective Binding (AID 2283367)
How it was run: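 Guinea pig brain membrane sigma sites were labelled with a radioligand, and bound radioactivity was counted after filtration 1 h post-dose. Compounds were screened at 25 uM in duplicate, then retested as concentration series when active.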

[5] = target: Estrogen receptor (Homo sapiens) (UniProt P03372); assay: OT_ER_ERaERa_1440: Odyssey Thera (OT) 24-hour HEK293T Protein-Complementation Assay for Estrogen Receptor-alpha/-alpha Homodimer (AID 2283349);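 also: hits raise fluorescence above DMSO for agonists and antagonists alike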
How it was run: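 HEK293T, stable ERα LBD (aa 310-547) homodimer PCA; 24 h compound exposure; mean fluorescence intensity (nuclear for agonists, nuclear plus cytoplasmic for antagonists) vs vehicle; positive fitting direction, DMSO baseline.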

[6] = target: Estrogen receptor (Homo sapiens) (UniProt P03372); assay: OT_ER_ERaERa_0480: Odyssey Thera (OT) 8-hour HEK293T Protein-Complementation Assay for Estrogen Receptor-alpha/-alpha Homodimer (AID 2283351);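 also: rise in fluorescence from reassembled reporter fragments on ERα LBD homodimer in nucleus or whole cell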
How it was run: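 Cells were treated for 8 hours, then imaged on a laser scanning plate cytometer. Complementation of reporter fragments fused to the human ERα ligand-binding domain (residues 310-547) in HEK293T gave fluorescence, and gain of signal over vehicle was fitted.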

[7] = target: human Adenosine Transporter (Adot), SLC29A1 (gene 2030) (UniProt Q99808); assay: NVS_TR_hAdoT: NovaScreen (NVS) Transporter Assay for human Adenosine Transporter (Adot) (AID 2283368)
How it was run: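 Binding displacement on U937 extracted protein, read 1 h post-dose by filtration and scintillation counting. Primary duplicate test at 25 uM, then singleton concentration series with 50 uM top; DMSO baseline.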

[8] = target: PGR (gene 5241) (UniProt P06401); assay: NVS_NR_hPR: NovaScreen (NVS) Nuclear Receptor Binding Assay for human Progestron Receptor (PR) (AID 2283360);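 also: active means loss of bound radioligand signal versus DMSO baseline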
How it was run: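 T47D-derived receptor preparation, cell-free, with tritiated or iodinated radioligand displacement measured by scintillation 18 h post-dosing. Single 25 uM duplicate screen, then concentration series; signal loss relative to DMSO.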

[9] = target: Retinoic acid receptor alpha (Homo sapiens) (UniProt P10276); assay: NVS_NR_hRAR_Antagonist: NovaScreen (NVS) Nuclear Receptor Binding Assay for human Retinoic Acid Alpha Receptor Antagonism (RAR) (AID 2283358)
How it was run: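 RARalpha antagonism was read by TR-FRET as loss of binding signal versus DMSO, 2 h after chemical addition, in a biochemical format. Single-concentration duplicates (25 uM) were run first, and actives were retested in concentration series.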

[10] = target: T1, Estrogen receptor (Homo sapiens) + Estrogen receptor beta (Homo sapiens) (UniProt P03372+Q92731); assay: OT_ER_ERaERb_0480: Odyssey Thera (OT) 8-hour HEK293T Protein-Complementation Assay for Estrogen Receptor-alpha/-beta Heterodimer (AID 2283352)
How it was run: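 HEK293T cells expressing ER-alpha/ER-beta LBD fusions to complementary reporter fragments were dosed with compound for 8 hours. Heterodimer formation was read as increased nuclear (agonist) or nuclear plus cytoplasmic (antagonist) mean fluorescence intensity versus DMSO vehicle.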

[11] = target: T1, Estrogen receptor (Homo sapiens) + Estrogen receptor beta (Homo sapiens); assay: OT_ER_ERaERb_1440: Odyssey Thera (OT) 24-hour HEK293T Protein-Complementation Assay for Estrogen Receptor-alpha/-beta Homodimer (AID 2283356);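 also: heteromer of ER alpha and ER beta binding domains; hits raise reporter fluorescence and both agonists and antagonists give an increase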
How it was run: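 HEK293T cells stably expressing a PCA pair of ERα LBD (aa 310-547) and ERβ LBD (aa 263-489) were dosed for 24 h. Fluorescence intensity increase versus DMSO vehicle was fitted as gain-of-signal.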

[12] = target: Bile acid receptor (Homo sapiens) (UniProt Q96RI1); assay: NVS_NR_hFXR_Antagonist: NovaScreen (NVS) Nuclear Receptor Binding Assay for human Farnesoid X Receptor Antagonism (FXR) (AID 2283350)
How it was run: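 Antagonist-format time-resolved FRET binding assay with extracted human receptor protein, read 1 hour after compound addition. Compounds first screened at 25 uM in duplicate, then actives tested in concentration series, with loss of signal relative to DMSO.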

[13] = target: human Peroxisome Proliferator-activated Receptor alpha (PPARa), PPARA (gene 5465) (UniProt Q07869); assay: NVS_NR_hPPARa: NovaScreen (NVS) Nuclear Receptor Binding Assay for human Peroxisome Proliferator-activated Receptor alpha (PPARa) (AID 2283359);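 also: activity means loss of TR-FRET signal versus DMSO baseline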
How it was run: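 Loss of TR-FRET binding signal relative to DMSO was measured 1 h after chemical addition to extracted receptor protein. Chemicals were first tested in duplicate at 25 uM, and actives were followed up in concentration series.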

[14] = target: Retinoic acid receptor alpha (Homo sapiens) (UniProt P10276); assay: NVS_NR_hRARa_Agonist: NovaScreen (NVS) Nuclear Receptor Binding Assay for human Retinoic Acid Alpha Receptor Agonism (RAR) (AID 2283361)
How it was run: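 Agonist-mode TR-FRET binding format using extracted protein, measured at 2 h post-dosing. Initial duplicate single-point screen at 25 uM preceded concentration series for actives; activity was normalized to DMSO baseline.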

[15] = target: human Thyroid Receptor Alpha (TRa), THRA (gene 7067) (UniProt P10827); assay: NVS_NR_hTRa_Antagonist: NovaScreen (NVS) Nuclear Receptor Binding Assay for human Thyroid Receptor Alpha Antagonism (TRa) (AID 2283362);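 also: activity is loss of signal relative to DMSO baseline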
How it was run: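 Cell-free binding assay on extracted receptor protein, read 1 h after chemical dosing by AlphaLISA chemiluminescence; loss of signal relative to DMSO baseline marks antagonism. Primary screen ran in duplicate at 25 uM, with concentration series for actives.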

Chain of PGR (gene 5241) (P06401 whole entry, looked up): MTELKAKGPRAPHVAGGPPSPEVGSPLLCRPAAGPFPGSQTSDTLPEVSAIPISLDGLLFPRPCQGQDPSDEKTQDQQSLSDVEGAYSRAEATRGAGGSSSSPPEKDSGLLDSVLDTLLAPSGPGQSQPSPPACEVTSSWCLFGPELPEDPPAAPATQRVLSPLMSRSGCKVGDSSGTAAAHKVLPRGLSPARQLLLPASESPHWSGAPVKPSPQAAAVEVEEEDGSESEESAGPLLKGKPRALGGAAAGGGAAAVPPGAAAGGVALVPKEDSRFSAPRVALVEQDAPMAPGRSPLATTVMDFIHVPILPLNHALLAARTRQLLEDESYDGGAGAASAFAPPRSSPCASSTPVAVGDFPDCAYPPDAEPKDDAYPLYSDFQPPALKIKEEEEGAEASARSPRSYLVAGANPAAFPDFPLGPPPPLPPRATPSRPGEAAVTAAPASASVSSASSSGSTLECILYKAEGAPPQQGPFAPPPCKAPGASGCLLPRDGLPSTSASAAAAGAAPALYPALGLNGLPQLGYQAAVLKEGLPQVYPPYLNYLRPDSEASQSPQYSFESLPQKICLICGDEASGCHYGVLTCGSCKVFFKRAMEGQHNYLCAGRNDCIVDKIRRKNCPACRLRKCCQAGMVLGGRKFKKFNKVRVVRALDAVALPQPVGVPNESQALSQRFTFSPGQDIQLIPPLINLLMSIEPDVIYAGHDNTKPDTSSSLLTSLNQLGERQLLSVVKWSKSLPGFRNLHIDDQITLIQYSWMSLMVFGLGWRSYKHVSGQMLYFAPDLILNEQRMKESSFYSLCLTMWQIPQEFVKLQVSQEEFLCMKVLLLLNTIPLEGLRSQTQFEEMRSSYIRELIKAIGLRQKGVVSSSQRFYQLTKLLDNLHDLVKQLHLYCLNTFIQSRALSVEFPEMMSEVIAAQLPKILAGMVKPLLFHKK
Chain of Estrogen receptor beta (Homo sapiens) (Q92731 whole entry, looked up, the tested form may be a part): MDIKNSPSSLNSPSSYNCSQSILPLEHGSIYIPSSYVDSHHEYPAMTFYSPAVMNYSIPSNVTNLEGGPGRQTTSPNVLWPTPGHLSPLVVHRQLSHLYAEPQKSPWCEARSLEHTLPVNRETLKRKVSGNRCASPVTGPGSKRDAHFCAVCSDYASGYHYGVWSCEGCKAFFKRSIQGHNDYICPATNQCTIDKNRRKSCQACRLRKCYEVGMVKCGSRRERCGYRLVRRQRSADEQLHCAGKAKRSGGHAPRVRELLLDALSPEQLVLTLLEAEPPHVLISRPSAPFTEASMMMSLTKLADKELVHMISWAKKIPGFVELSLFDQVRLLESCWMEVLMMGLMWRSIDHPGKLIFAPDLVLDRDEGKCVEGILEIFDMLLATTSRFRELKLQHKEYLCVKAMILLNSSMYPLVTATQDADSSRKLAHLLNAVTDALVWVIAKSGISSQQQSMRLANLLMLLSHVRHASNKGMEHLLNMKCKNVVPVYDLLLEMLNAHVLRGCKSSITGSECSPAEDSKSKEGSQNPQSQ
Chain of human Peroxisome Proliferator-activated Receptor alpha (PPARa), PPARA (gene 5465) (Q07869 whole entry, looked up): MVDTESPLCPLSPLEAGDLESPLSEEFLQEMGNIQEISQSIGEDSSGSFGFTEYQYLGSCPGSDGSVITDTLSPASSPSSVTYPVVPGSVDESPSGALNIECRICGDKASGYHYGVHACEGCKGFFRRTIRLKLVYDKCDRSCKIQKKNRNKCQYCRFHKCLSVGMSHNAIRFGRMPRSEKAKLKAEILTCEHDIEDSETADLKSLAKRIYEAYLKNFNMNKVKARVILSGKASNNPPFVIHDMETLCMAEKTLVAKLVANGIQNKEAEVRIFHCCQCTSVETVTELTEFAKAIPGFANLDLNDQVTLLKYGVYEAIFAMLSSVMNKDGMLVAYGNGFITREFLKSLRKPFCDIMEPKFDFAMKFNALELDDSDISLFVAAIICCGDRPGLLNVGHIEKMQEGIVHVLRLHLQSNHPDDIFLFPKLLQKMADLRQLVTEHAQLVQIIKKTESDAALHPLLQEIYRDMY
Chain of human Adenosine Transporter (Adot), SLC29A1 (gene 2030) (Q99808 whole entry, looked up): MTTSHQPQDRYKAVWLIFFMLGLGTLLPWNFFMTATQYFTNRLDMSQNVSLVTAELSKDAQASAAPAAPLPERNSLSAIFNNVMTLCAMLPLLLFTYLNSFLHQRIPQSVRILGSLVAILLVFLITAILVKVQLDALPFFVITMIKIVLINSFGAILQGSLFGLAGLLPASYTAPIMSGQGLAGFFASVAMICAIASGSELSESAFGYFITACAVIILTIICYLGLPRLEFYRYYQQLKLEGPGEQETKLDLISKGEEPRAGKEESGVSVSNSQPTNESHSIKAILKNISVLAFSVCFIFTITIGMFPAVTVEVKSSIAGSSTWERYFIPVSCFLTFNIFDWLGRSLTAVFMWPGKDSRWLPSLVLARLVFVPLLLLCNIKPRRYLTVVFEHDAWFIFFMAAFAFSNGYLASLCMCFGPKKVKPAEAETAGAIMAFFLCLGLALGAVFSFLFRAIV
Chain of Androgen Receptor/SRC-1 Co-activator, AR (gene 367) (P10275 whole entry, looked up, the tested form may be a part): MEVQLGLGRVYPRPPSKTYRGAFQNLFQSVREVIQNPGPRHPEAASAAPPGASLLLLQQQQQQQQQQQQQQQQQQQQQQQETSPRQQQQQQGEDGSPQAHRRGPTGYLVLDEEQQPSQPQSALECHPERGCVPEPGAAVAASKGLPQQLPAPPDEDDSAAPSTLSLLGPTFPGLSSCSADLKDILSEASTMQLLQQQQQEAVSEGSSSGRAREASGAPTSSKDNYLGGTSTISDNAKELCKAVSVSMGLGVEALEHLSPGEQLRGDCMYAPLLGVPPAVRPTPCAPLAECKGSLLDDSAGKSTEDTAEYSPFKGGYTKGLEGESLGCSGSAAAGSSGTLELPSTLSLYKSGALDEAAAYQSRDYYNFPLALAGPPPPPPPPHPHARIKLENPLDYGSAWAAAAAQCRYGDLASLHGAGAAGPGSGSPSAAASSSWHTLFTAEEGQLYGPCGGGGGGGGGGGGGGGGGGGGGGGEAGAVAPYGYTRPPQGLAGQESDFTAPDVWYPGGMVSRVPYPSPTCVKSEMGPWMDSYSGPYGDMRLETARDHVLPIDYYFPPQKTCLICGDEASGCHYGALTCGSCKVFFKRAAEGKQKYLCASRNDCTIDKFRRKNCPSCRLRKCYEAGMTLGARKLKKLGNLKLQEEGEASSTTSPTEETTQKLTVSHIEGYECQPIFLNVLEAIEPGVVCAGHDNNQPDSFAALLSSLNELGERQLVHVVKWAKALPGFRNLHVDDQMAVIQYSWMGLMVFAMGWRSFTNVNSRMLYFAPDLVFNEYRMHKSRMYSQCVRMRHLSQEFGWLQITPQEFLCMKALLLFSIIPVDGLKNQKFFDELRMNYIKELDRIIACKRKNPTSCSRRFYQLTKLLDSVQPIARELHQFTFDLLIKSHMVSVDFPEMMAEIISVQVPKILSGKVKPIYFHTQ
Chain of guinea pig Sigma Receptor, Non-selective Binding, SIGMAR1 (gene 100135589) (Q60492 whole entry, looked up): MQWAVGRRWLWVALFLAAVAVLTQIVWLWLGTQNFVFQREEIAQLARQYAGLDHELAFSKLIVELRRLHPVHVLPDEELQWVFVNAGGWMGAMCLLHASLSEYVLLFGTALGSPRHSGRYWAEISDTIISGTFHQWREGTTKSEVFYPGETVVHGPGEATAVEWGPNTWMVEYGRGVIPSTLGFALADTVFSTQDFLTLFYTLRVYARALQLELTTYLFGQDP
Chain of Estrogen receptor (Homo sapiens) (P03372 whole entry, looked up, the tested form may be a part): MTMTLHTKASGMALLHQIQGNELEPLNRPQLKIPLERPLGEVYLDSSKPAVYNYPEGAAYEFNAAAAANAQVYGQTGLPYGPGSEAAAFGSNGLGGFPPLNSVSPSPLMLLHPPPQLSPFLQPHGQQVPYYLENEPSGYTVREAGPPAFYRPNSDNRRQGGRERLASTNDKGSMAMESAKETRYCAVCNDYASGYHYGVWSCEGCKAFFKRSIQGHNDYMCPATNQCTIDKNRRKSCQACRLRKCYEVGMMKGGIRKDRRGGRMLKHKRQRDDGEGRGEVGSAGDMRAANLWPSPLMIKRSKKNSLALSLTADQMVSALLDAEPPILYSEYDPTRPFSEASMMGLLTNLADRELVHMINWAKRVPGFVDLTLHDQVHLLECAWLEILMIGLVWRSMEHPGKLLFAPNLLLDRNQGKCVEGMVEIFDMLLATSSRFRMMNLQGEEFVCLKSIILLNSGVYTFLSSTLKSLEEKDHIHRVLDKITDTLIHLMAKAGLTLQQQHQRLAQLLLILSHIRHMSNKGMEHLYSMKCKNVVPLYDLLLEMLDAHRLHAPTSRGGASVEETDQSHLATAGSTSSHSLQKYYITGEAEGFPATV
T1 sequence (P03372 whole entry, looked up, the tested form may be a part): as above
T1 sequence (Q92731 whole entry, looked up, the tested form may be a part): as the sequence (Q92731 whole entry, looked up, the tested form may be a part) above
Chain of Retinoic acid receptor alpha (Homo sapiens) (P10276 whole entry, looked up): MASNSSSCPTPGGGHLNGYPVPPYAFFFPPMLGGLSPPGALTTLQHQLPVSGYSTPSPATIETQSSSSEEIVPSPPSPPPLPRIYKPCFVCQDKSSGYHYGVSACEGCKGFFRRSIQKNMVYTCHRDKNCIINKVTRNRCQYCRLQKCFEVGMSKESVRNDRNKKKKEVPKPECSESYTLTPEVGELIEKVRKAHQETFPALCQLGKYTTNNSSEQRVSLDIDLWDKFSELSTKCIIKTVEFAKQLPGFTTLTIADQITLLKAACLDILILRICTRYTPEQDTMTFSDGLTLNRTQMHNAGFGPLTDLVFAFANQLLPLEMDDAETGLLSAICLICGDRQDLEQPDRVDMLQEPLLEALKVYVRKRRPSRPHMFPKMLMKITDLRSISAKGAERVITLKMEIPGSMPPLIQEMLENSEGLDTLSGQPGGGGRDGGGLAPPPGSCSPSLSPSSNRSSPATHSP

O=C1CCCCCN1
outcome [1]: inactive

CCOC(=O)CC(CC(=O)OCC)(OC(C)=O)C(=O)OCC
outcome [1]: inactive

CCCN(C1CCN(C(=O)C2CCNCC2)CC1)[C@@H]1CCc2ccc(OC)cc2C1
outcome [2]: inactive | outcome [3]: inactive | outcome [1]: inactive | AC50 [4]: 7.69 µM (active)

CCCCC(CC)COC(=O)CCCCCCCCC(=O)OCC(CC)CCCC (stereo unspecified)
AC50 [5]: 12.1 µM (active) | AC50 [6]: 0.949 µM (active) | AC50 [7]: 39.9 µM (active)

Cc1ccc(S(=O)(=O)O)cc1C
outcome [5]: inactive | outcome [6]: inactive | outcome [8]: inactive

COc1ccc(-n2nc(C(F)F)cc2-c2ccc(S(C)=O)cc2)cc1 (stereo unspecified)
outcome [5]: inactive | outcome [6]: inactive | AC50 [7]: 33.2 µM (active)

O=C(CCCCCCCCc1cccnc1)N1CCC(C=C(c2ccccc2)c2ccccc2)CC1
AC50 [2]: 27.5 µM (active) | outcome [3]: inactive | outcome [1]: inactive | outcome [9]: inactive

CCn1nc(Cc2ccccc2)cc1C1CCN(C[C@H]2C[C@H](N(C)[C@@H](C(=O)O)C(C)C)C[C@@H]2c2cccc(F)c2)CC1
outcome [5]: inactive | outcome [6]: inactive | outcome [10]: inactive | outcome [11]: inactive | outcome [1]: inactive | outcome [9]: inactive

O=C(NS(=O)(=O)/C=C/c1ccccc1)c1ccc(F)cc1Cl
outcome [5]: inactive | outcome [6]: inactive | outcome [10]: inactive | outcome [11]: inactive

CN(C)c1ccc(N=NS(=O)(=O)O)cc1
outcome [2]: inactive | outcome [3]: inactive

CC(C)c1cccc(C(C)C)c1N1C(=O)c2ccc(O)cc2C1=O
AC50 [12]: 41.1 µM (active)

C1N2CN3CN1CN(C2)C3
outcome [2]: inactive | outcome [1]: inactive | outcome [8]: inactive

CCCCC(CC)COC(=O)c1ccc(C(=O)OCC(CC)CCCC)cc1 (stereo unspecified)
outcome [2]: inactive | outcome [3]: inactive | AC50 [13]: 25 µM (active)

COC(=O)CC(=O)OC
outcome [5]: inactive | outcome [6]: inactive | outcome [10]: inactive | outcome [11]: inactive | outcome [8]: inactive

CC(=O)OC[C@H]1O[C@@](COC(C)=O)(O[C@H]2O[C@H](COC(C)=O)[C@@H](OC(C)=O)[C@H](OC(C)=O)[C@H]2OC(C)=O)[C@@H](OC(C)=O)[C@@H]1OC(C)=O
outcome [1]: inactive

Cc1ccc(O)cc1
outcome [2]: inactive | outcome [3]: inactive | outcome [1]: inactive

O=C(O)c1cccc(Oc2ccccc2)c1
outcome [5]: inactive | outcome [6]: inactive | outcome [9]: inactive | outcome [13]: inactive | outcome [7]: inactive

CCCCCCCCCCCCCCCO
outcome [1]: inactive | outcome [13]: inactive

Cn1c(=O)c2c(ncn2C)n(C)c1=O
outcome [14]: inactive

CC(C)CCCCCCCOC(=O)CCCCC(=O)OCCCCCCCC(C)C
outcome [14]: inactive | outcome [4]: inactive

O=C1CCC(N2C(=O)c3ccccc3C2=O)C(=O)N1 (stereo unspecified)
outcome [1]: inactive

COCCOc1cc2cc(C(=O)NC3CCN(C(C)C)CC3)n(CC(=O)Nc3ccc(Cl)cn3)c2cn1
outcome [1]: inactive

CC(C)(O)c1coc(S(=O)(=O)NC(=O)Nc2c3c(cc4c2CCC4)CCC3)c1
outcome [1]: inactive | outcome [8]: inactive

O=C(O)CC(O)C(=O)O (stereo unspecified)
AC50 [4]: 14.8 µM (active)

On1ccccc1=S
outcome [1]: inactive | AC50 [15]: 9.11 µM (active)

Cc1[nH]cnc1C[C@H]1CCc2c(C)c3ccccc3n2C1=O
outcome [1]: inactive | outcome [15]: inactive | AC50 [4]: 10 µM (active)

CC[C@H]1OC(=O)[C@H](C)[C@@H](O[C@H]2C[C@@](C)(OC)[C@@H](O)[C@H](C)O2)[C@H](C)[C@@H](O[C@@H]2O[C@H](C)C[C@H](N(C)C)[C@H]2O)[C@](C)(O)C[C@@H](C)C(=O)[C@H](C)[C@@H](O)[C@]1(C)O
outcome [1]: inactive

CN(C)c1ccc(Cc2ccc(N(C)C)cc2)cc1
outcome [1]: inactive | outcome [13]: inactive | AC50 [4]: 5.19 µM (active)
